# Assay outcomes (PubChem)
# Compounds with a hit are over-represented: about 1.4% of the library has one in this group of screens.
# PTPN22 act: activators of human LYP (PTPN22) phosphatase; Q9Y2R2; hit rate 0.11% among 96,000; recombinant LYP, DiFMUP fluorescence; 0 = plate median, 100 = signal doubled; activation, % at 2 µM;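 active = activation at 2 µM above a set limit, the mean plus 5 SD, cut at about 37% in these data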
# S1P2 antag: blocks the human S1P2 receptor; O95136; cell-based S1P2 antagonist assay, inhibition at 5 uM; hit rate 0.21% among 97,000; AID 736; inhibition, % at 5 µM; in the data active = inhibition above about 45%;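 also: CRE beta-lactamase reporter cells expressing human S1P2 stimulated with S1P; 0% = agonist at EC80 alone and 100% = agonist plus reference antagonist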
# GALR2 blocker: antagonists of human galanin receptor 2 (GALR2); O43603; GALR2-expressing cells, antagonist mode; inhibition, % at 4 µM; hit rate 0.39% among 140,000; AID 828; in the data active = inhibition above about 27%;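 also: cells stimulated with galanin 1-16 at roughly its EC80; 0% = agonist challenge control and 100% = basal control without agonist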
# Target sequence (O43603 whole entry, looked up): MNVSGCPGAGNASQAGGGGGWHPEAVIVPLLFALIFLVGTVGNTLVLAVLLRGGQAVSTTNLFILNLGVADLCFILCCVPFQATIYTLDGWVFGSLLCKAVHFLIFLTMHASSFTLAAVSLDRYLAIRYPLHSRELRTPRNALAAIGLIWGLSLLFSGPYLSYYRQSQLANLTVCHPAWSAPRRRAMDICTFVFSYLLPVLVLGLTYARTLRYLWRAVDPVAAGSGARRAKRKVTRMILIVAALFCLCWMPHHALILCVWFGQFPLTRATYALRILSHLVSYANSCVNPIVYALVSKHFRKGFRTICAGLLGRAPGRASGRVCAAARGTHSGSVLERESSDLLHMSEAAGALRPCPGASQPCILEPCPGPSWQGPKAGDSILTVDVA
# LYP inh 2: LYP (human) phosphatase inhibition; Q9Y2R2; recombinant LYP catalytic domain, DiFMUP fluorescence; inhibition, % at 2 µM; hit rate 0.21% among 96,000;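 active = inhibition at 2 µM at or above a set limit, the screen mean plus 3 SD, cut at about 24% in these data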;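 also: 0% = DMSO with enzyme and 100% = enzyme fully blocked by orthovanadate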
# GALR2 agonist: GALR2 (human) receptor agonism | O43603 | GALR2-expressing cells, agonist activation read-out | activation, % (concentration not given with the values) | hit rate 0.48% among 140,000; in the data active = activation above about 5%, passing the limit was not always enough;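 also: 0% = vehicle buffer wells and 100% = reference agonist at full effect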
# S1P2 agonist: activates the human S1P2 receptor; O95136; activation, % at 4.5 µM; S1P2-expressing cell line, agonist reporter read-out; hit rate 0.46% among 97,000; in the data active = activation above about 16%;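 also: 0% = vehicle low control and 100% = maximal reference agonist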
# An asterisk follows results filed as active; · = no result shown.
SMILES,PTPN22 act,S1P2 antag,GALR2 blocker,LYP inh 2,GALR2 agonist,S1P2 agonist
CCOC(=O)c1c(-c2ccc(-c3ccccc3)cc2)csc1NC(=O)c1cccc(N2C(=O)CCC2=O)c1,·,·,3.7,·,-0.9,·
CCNC(=O)c1cc2c(=O)n3cccc(C)c3nc2n(CCc2ccccc2)c1=N,-7.4,-0.1,4.2,6.2,-0.3,-3.6
CCCCCCN1CC(O)=C(c2nc3ccccc3[nH]2)C1=N,·,·,26.0,·,7.2*,·
Nc1c(C(=O)NCc2ccc3c(c2)OCO3)c2nc3ccccc3nc2n1CCCN1CCOCC1,-2.7,-37.6,-14.7,2.5,32.1*,41.1*
O=C(CSc1nc(-c2ccc(F)cc2)cc(C(F)(F)F)n1)Nc1ccc2c(c1)OCO2,·,·,4.8,·,-0.2,·
CCOC(=O)NC(=O)c1cn(CCN(C)C)c(=O)[nH]c1=O,·,·,-7.2,·,-0.7,·
CCN(CC)c1ccc(/C=N/NC(=O)CCC(=O)NCc2ccccc2)c(O)c1,·,·,21.0,·,-0.3,·
CON/C=C(\C=Nc1ccc(F)cc1)c1ncc(C(F)(F)F)cc1Cl,-0.7,62.5*,-3.5,3.1,-2.7,-8.6
CCC(C)N1CC(O)=C(c2nc3ccccc3[nH]2)C1=N (configuration not stated),3.5,10.1,1.5,-2.9,-0.3,0.0
Cc1sc(NC(=O)CN(Cc2ccc(F)cc2)C(=O)C(C)(C)C)c(C(N)=O)c1C,·,·,-13.3,·,-1.1,·
Cc1cccc(-n2nc(C(=O)c3ccco3)cc(-c3nc4ccccc4[nH]3)c2=N)c1,·,·,9.6,·,-0.1,·
Cc1ccc(CNC(=O)c2oc3ccc(S(=O)(=O)N4CCOCC4)cc3c2C)cc1,2.1,50.4*,6.0,-5.0,-1.8,-6.0
Cc1ccc2nc3c(cc(C#N)c(=O)n3-c3nccs3)c(=O)n2c1,·,·,-21.7,·,26.6*,·
COc1ccccc1NC(=O)CN1CCC(n2nnc3cc(F)ccc32)CC1,5.9,-5.0,3.1,-8.5,-1.7,7.9
COc1ccccc1-c1c(C(F)(F)F)oc2cc(OC(=O)c3ccc([N+](=O)[O-])cc3)ccc2c1=O,·,·,4.1,·,-1.6,·
Cc1ccc(-c2oc3ccccc3c(=O)c2O)cc1,·,·,20.1,·,-0.5,·
CCCCc1ccc(NC(=O)COc2ccc(C(=O)Nc3ccccc3C)cc2)cc1,·,·,10.2,·,5.8*,·
N#Cc1ccc(-c2cccnc2)nc1SCC(=O)Nc1sc2c(c1C#N)CCC2,·,·,8.5,·,6.9*,·
Cc1nc([N+](=O)[O-])c(N2CCN(C)CC2)n1Cc1ccccc1,-0.6,12.2,3.8,3.2,-3.1,-7.5
Cc1ccnc(NC(=O)c2sc3ccccc3c2Cl)c1,·,·,3.9,·,-1.5,·
CSc1nc(SCCO)c2sc3nc(-c4ccco4)c4c(c3c2n1)CC(C)(C)OC4,-22.0,-18.4,7.5,22.4,6.3*,7.2
COC(=O)c1ccc(COc2ccccc2/C=C(\C#N)C(=O)Nc2c(C)cccc2C)cc1,·,·,18.8,·,1.4,·
CCOc1ccc(N(CC(=O)Nc2ccccc2C(=O)NCc2ccco2)S(C)(=O)=O)cc1,-42.1,-5.6,0.2,41.2*,-3.6,-4.9
COCCn1c(Cc2ccccc2)nnc1SCc1nc2ccccc2c(=O)[nH]1,-25.0,-3.8,8.0,27.7*,-1.9,-1.4
CCNc1ccc2c(Cl)cc(=O)oc2c1,0.7,47.4*,15.7,-4.3,6.3,-4.5
SMILES,PTPN22 act,S1P2 antag,GALR2 blocker,LYP inh 2,GALR2 agonist,S1P2 agonist
O=C1N/C(=N\N=C\c2ccc3ncccc3c2)SC1Cc1ccc(SC(F)F)cc1 (configuration not stated),5.6,8.2,2.2,-3.7,-2.2,-6.2
COCCCNC(=O)c1c(N)n(/N=C/c2cccs2)c2nc3ccccc3nc12,·,·,-11.7,·,20.4*,·
CSc1sc2ccccc2[n+]1CCCS(=O)(=O)[O-],4.3,3.2,-9.8,-6.1,-1.7,25.6*
CC1=C(C(=O)Nc2ccc(C)cn2)C(c2cnn(C)c2)C2=C(CCCC2=O)N1 (configuration not stated),·,·,6.4,·,0.3,·
COCCCNc1ncnc2c1[nH]c1ccccc12,-31.3,-1.4,-7.3,33.6*,-0.5,-3.3
Nc1c(C(=O)NCCN2CCOCC2)c2nc3ccccc3nc2n1CCc1ccccc1,-0.8,-4.3,-19.9,0.2,8.6*,29.1*
CCc1nnc(NC(=O)C(C)C)s1,-16.6,-32.5,-12.3,17.9,0.1,-3.4
CCc1nc2cc([N+](=O)[O-])c([N+](=O)[O-])cc2[nH]1,·,·,-1.2,·,-0.9,·
O=C(CSc1n[nH]c(-c2ccccc2)n1)c1ccccc1,1.4,-10.0,-1.7,-3.8,-2.3,-3.1
Cc1nc(S/C(=C/c2ccc(-c3cccc(Cl)c3)o2)C(=O)O)n[nH]1,-20.8,-0.5,6.6,24.4*,-1.7,-3.5
CCOC(=O)C1=C(N)OC(CCl)=C(C#N)C1c1ccsc1 (configuration not stated),·,·,-6.7,·,-0.7,·
Cc1cccc(C)c1NC(=S)NC(C)CCc1ccccc1 (configuration not stated),·,·,-10.4,·,-0.1,·
CCCCCC(=O)Nc1nc(C)c(-c2csc(Nc3cc(Cl)ccc3OC)n2)s1,-3.5,-18.7,-18.6,7.3,1.1,16.8*
NC1=NC(=O)/C(=C/c2cn(Cc3ccccc3)c3ccccc23)S1,·,·,3.4,·,5.3*,·
COc1ccc(CC(=O)Nc2ccc(-c3noc(COc4ccccc4C)n3)cc2)cc1,·,·,4.3,·,7.8*,·
COc1ccc(-c2nn(-c3ccccc3)cc2C(=O)OCC(=O)c2ccc(C)c([N+](=O)[O-])c2)cc1,·,·,-0.8,·,-0.6,·
CCOC(=O)c1nc(S(C)(=O)=O)ncc1Cl,-7.8,24.1,35.7*,7.6,-2.1,-6.3
Cc1ccccc1-n1nc(C(=O)c2cccs2)cc(-c2nc3ccccc3[nH]2)c1=N,-9.1,-12.3,11.7,8.4,-2.6,24.3*
CC1CCC2C(=O)N(c3ccc(C(=O)NCc4ccccc4)cc3)C(=O)C2C1 (configuration not stated),·,·,19.9,·,-0.3,·
Cc1ccc(NC(=O)COC(=O)C2CC2)c(Br)c1,·,·,6.7,·,0.2,·
CN(C)C(=O)c1ccc(NC(=O)c2ccccc2Sc2ccccc2C#N)cc1,·,·,18.4,·,-1.7,·
O=C1C2C3C=CC(C3)C2C(=O)N1/N=C/c1cn(Cc2ccccc2)c2ccccc12 (configuration not stated),-9.3,3.8,-0.1,9.4,-1.2,-0.9
Cc1ccc(-n2nc(C)c3c(C(=O)OCC(=O)N(C)C4CCS(=O)(=O)C4)cc(-c4ccccc4)nc32)cc1 (configuration not stated),·,·,-9.0,·,-2.5,·
CC(C)CCNC(=O)CN(CC1CCCO1)C(=O)CCC(=O)Nc1ccccn1 (configuration not stated),-3.0,23.8,3.8,0.6,-1.8,-4.8
Cc1ccc(OCCSc2nc(NC(C)C)nc(NC(C)C)n2)cc1,·,·,-19.3,·,-0.1,·
CCC(C)NC(=O)C1CCN(c2nc(OC)nc(OC)n2)CC1 (configuration not stated),-1.4,-4.3,-3.4,-1.6,-1.6,22.4*
